These results are taken from the supplement of paper PMC6555819.

The test has as its system VDR:RXRa (NR concentration 270 nM, RXRa partner concentration 90 nM). As to the kind of experiment: PBM binding z-score (relative to random genomic background probes); higher = stronger binding; sequences stand for … in GC…GCGATTGACAGCGTAGAATGAAGG
As for the experimental part: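 Protein-binding microarray (Agilent 4x180K custom design, double-stranded 60-nt probes: 5' GC cap, 34-nt variable region, 24-nt constant primer region; full probe sequence given). Purified or IVT nuclear receptor:RXRα heterodimers (3:1 NR:RXRα, mostly 270:90 nM) or homodimers were incubated for 1 h in PBS with 2% milk and no ligand, then detected with Alexa488 antibodies. Fluorescence from o1-orientation probes (~5 replicates averaged) was converted to z-scores against 500 random hg19 background probes. Variable regions are seed direct-repeat (DR0–DR5) sites, all their single-nucleotide variants and half-site ablations.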
In the case of CTCGAAAGGACGGTTGAGGTGAGTATACGGATAA, the PBM binding z-score was -0.266.

In turn, TAGCCTAGTTCATTGGGCCAGTATAGTACGCATC showed a PBM binding z-score of 1.17.

CAAACTAAGTCAAGAGGTCAAAGTCCGCTTCCCG had a PBM binding z-score of 5.15.

With CCTACTGGGCCAAAGGTAATTGATTCCAATGCTC, the PBM binding z-score was -0.387.

GATACAGGGTCAGCTAAAGGCCAGAGTATGGAAA had a PBM binding z-score of 3.

In turn, CATACAGGGTCAGCTAGACCAGAGTAGGGACGGC had a PBM binding z-score of 2.52.

The sequence CCTATTAGTTGACCATAAGGGGAACCGAAGCTCG yielded a PBM binding z-score of 0.632.

Take AGAACGAAGGCAATGAGTTGATAGCACGGGTGGC: the PBM binding z-score was 0.485.

GCTAGCAGGCCATTTGGGTCGCTCAATGACGGGC yielded a PBM binding z-score of -0.563.

The sequence CGTTAAAGTTCAAGGTAACGTAACAGAAAGCAGC showed a PBM binding z-score of 3.02.

In turn, CCTAGTTGGTCAGCAGGTCACACACCGGATATGA showed a PBM binding z-score of 2.32.

In the case of CAAACTAGGTCTAGAGGTCAAAGTCCGCTTCCCG, the PBM binding z-score came out at 4.93.

In turn, ATCTCTAGGTAAGACTCAGTACAGTGAAGAACGC displayed a PBM binding z-score of 0.435.

Take CCTCGGAGGACAACAGGAGGTCAGAGCCGCCAGA: the PBM binding z-score is 1.58.

For the sequence ATTAGCAGGCCAAGTTTGGGTCACTCAAACAAAG, the PBM binding z-score amounted to 0.833.

Sequence TGACAAAGTTCAAAGGTAACGTAAGTATCCACAC had a PBM binding z-score of 5.25.

In turn, CGTCAAAGTACAAGGTAACGTAACAGAAAGCAGC returned a PBM binding z-score of 0.215.

TCTTATAGGTAAAGGTGAAAGTCGAACGATATGA displayed a PBM binding z-score of 1.25.

In turn, ACTATTAGTTGAGAGGAGGGCAACCGATAGGTTG displayed a PBM binding z-score of 0.152.

The sequence TTACGAAGGTGAAGGTCGTTGATCCCTCTGTAGA came in with a PBM binding z-score of 1.39.

With TAATATAGGTAAACAGGTGAAAGTCCGTAAGTTA, the PBM binding z-score is 1.19.

CCGACTGCGGCAAGGTTACCATAACGCACAGCCA yielded a PBM binding z-score of 0.302.

As for CGTCCAAGGTCAGAGGTCAGTGAAGAGATGACGG, the PBM binding z-score is 5.16.

ATATGTAGGTTATCGGGTCATTCGGTTTGCGCAT had a PBM binding z-score of 5.19.

Take TCATATAGGTAATACAGGTGAGAGTCGGCATCTA: the PBM binding z-score came to 0.85.

For the sequence CCAGACAGGTGAAAGATAACTCAGTCTGGTACGC, the PBM binding z-score amounted to 0.17.

As for GCGACTGGGACATCAGCAGGTTACCATAACTTAA, the PBM binding z-score was -0.302.

Consider ATAATGAGGTTATACGTAGATCAGGGAAGAAAGT, for which the PBM binding z-score is 1.95.

Sequence TCATATAGCTAAATGCTAGGTGAAAGTCCGATCT came in with a PBM binding z-score of 0.429.

Take CCTACTGGGCCAACGTCATTGATCAGTCAAAGCA: the PBM binding z-score was -0.476.

CATACAGGGTCTGCTAGGCCAGAGTAGGGACGGC came in with a PBM binding z-score of -0.426.

As to CTACCAAGGTGAACAAGGTCGTTAATTACTATTC, the PBM binding z-score was 6.04.

As for TCTTCTAGATCAACAGGAGGTTAAGAAAGATCGA, the PBM binding z-score was 0.728.

On to TAGCCTAGGTCATGCGGGCCATTATAGTGTCGGC, for which the PBM binding z-score was found to be 4.09.

Regarding AGAATGAGGTTAAGAGCAGGGAAACAGAATACAT, the PBM binding z-score came to 0.967.

TCATATAGGTAAATGTTAGGTGAAAGTCCGATCT registered a PBM binding z-score of 1.23.

In turn, AGGCAAAGTTCAGGACGAGGTAACGTAAAGCACG showed a PBM binding z-score of 2.67.

With CTCGAAAGTTCGGTTGAGGTGAGTATACGGATAA, the PBM binding z-score is 0.728.

GCGACTGGGGCATCAGCAGGTTACCATAACTTAA returned a PBM binding z-score of 0.0367.

Consider CGAACGAGGGCCTGAGTTGATAGCAAATGCCGAT, for which the PBM binding z-score is -0.469.
